# Results as given in article PMC7862700, “An all-to-all approach to the identification of sequence-specific readers for epigenetic DNA modifications on cytosine”.
# Columns and labels:
# Assay in all cases: DAPPL (digital affinity profiling via proximity ligation, sequencing); 10 mM Tris-HCl pH 7.5, 50 mM NaCl, 1 mM DTT, 4% glycerol, room temperature, 30 min; GST-TFs on glutathione beads, 16-mer random dsDNA library, 0.1% formaldehyde crosslink after washing; high values mean tight binding
# FLI1 = molecular target: T1, FLI1 (Homo sapiens, UniProt Q01543 1-452); settings: protein: recombinant; tags: N-terminal GST; dsDNA, one strand shown
# T1 sequence: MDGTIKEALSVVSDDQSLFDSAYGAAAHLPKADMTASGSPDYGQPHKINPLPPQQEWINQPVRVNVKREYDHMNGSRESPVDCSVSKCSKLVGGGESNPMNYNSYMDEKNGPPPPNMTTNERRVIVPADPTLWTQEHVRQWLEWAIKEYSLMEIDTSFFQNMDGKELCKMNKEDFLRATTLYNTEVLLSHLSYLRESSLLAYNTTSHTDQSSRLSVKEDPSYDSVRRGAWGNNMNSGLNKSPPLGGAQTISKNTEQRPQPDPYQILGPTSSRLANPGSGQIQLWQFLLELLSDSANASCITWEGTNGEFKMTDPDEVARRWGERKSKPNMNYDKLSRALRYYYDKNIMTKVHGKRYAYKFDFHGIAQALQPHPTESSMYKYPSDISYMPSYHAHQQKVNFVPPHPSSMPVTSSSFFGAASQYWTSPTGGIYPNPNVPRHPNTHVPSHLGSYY
# Procedure, shortened: (§1)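 GST fusions of human transcription factors were expressed in yeast and captured with glutathione beads. Once given DNA barcodes and pooled alongside a tag-only sample, they were incubated for 30 min at room temperature with 200 nmole of a random double-stranded 16-mer DNA library in Tris/NaCl/DTT/glycerol buffer, then washed, crosslinked (0.1% formaldehyde), proximity-ligated, PCR-amplified and sequenced on an Illumina NextSeq500. The binding signal of each hexamer is its read frequency for a factor divided by its frequency for the tag-only sample.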
# ELK1 = molecular target: T2, ELK1 (Homo sapiens, UniProt P19419 1-428); settings: protein: recombinant; tags: N-terminal GST; dsDNA, one strand shown
# T2 sequence: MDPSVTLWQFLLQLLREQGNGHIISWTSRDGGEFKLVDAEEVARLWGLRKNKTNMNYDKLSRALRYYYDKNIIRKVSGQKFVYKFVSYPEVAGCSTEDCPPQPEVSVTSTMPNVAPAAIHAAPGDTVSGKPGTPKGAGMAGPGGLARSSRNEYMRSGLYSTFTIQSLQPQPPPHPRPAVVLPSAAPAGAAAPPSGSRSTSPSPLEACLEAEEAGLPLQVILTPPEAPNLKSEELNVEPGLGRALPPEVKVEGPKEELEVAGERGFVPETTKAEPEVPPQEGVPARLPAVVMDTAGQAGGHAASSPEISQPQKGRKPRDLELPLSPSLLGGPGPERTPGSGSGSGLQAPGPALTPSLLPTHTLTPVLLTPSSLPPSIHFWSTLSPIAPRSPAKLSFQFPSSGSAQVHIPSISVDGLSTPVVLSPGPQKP
# Procedure, shortened: as §1
# GABPA = molecular target: T3, GABPA (Homo sapiens, UniProt Q06546 1-454); settings: protein: recombinant; tags: N-terminal GST; dsDNA, one strand shown
# T3 sequence: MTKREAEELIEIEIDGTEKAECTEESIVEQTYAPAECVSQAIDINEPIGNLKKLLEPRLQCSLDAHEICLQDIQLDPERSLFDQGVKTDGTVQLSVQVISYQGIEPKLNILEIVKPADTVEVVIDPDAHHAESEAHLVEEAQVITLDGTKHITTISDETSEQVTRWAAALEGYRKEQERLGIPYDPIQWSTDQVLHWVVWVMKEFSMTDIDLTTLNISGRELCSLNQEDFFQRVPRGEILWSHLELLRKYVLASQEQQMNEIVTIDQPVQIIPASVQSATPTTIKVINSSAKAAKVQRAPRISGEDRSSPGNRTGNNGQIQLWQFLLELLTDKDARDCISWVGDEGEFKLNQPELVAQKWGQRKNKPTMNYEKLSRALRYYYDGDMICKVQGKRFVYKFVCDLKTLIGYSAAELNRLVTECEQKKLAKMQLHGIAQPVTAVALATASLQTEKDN
# Procedure, shortened: as §1
# ERG = molecular target: T4, ERG (Homo sapiens, UniProt P11308 1-479); settings: protein: recombinant; tags: N-terminal GST; dsDNA, one strand shown
# T4 sequence: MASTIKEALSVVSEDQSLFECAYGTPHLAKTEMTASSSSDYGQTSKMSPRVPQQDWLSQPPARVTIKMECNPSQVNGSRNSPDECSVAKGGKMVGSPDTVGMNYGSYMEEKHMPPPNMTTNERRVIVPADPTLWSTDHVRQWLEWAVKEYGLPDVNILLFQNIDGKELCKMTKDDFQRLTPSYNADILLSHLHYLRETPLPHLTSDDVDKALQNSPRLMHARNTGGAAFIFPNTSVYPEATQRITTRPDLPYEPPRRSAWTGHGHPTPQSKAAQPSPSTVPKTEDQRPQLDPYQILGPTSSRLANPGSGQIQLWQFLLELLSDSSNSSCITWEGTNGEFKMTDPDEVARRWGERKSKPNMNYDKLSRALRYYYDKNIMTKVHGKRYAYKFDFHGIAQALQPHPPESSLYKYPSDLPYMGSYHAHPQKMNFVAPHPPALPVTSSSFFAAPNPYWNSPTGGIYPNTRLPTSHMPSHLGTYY
# Procedure, shortened: as §1
# ELF1 = ELF1 (Homo sapiens, UniProt P32519 1-619); settings: protein: recombinant; tags: N-terminal GST; dsDNA, one strand shown
# ELF1, sequence (P32519 whole entry): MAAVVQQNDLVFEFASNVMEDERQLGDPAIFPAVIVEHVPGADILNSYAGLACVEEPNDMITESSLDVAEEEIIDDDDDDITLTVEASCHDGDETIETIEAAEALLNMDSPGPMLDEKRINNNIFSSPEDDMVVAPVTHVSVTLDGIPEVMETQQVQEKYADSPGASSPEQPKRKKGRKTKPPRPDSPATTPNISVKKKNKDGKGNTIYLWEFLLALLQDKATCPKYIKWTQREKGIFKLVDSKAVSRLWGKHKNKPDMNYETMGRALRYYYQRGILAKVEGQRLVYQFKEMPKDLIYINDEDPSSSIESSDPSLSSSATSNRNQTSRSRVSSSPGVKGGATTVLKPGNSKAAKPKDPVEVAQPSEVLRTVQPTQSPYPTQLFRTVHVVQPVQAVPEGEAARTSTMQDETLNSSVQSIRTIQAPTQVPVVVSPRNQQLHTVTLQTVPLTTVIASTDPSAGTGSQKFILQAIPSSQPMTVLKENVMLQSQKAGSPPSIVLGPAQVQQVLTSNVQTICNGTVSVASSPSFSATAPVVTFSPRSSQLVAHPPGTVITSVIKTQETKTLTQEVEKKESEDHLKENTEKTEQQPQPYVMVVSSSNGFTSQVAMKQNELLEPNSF
# Procedure, shortened: as §1
# EHF = molecular target: T5, EHF (Homo sapiens, UniProt Q9NZC4 1-300); settings: protein: recombinant; tags: N-terminal GST; dsDNA, one strand shown
# T5 sequence: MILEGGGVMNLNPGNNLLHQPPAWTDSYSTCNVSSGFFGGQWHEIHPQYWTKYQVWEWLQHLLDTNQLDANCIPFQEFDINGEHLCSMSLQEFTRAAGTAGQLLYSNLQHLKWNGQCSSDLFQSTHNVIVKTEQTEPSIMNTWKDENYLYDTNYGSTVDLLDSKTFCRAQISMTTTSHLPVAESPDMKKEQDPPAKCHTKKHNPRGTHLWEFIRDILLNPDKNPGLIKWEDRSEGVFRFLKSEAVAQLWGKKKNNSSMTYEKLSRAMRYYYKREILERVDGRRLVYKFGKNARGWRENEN
# Procedure, shortened: as §1
# SPI1 = SPI1 (Homo sapiens, UniProt P17947 1-270); settings: protein: recombinant; tags: N-terminal GST; dsDNA, one strand shown
# Procedure, shortened: as §1
# SPIB = SPIB (Homo sapiens, UniProt Q01892 1-262); settings: protein: recombinant; tags: N-terminal GST; dsDNA, one strand shown
# SPIB, sequence (Q01892 whole entry): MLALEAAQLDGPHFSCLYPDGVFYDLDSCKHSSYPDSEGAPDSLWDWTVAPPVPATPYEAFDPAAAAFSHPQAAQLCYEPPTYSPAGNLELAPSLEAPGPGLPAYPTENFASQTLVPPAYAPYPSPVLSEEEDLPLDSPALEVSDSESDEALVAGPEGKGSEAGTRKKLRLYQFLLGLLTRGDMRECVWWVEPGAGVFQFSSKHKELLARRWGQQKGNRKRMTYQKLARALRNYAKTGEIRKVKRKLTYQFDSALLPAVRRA
# Procedure, shortened: as §1
# ELK3 = molecular target: T6, ELK3 (Homo sapiens, UniProt P41970 1-407); settings: protein: recombinant; tags: N-terminal GST; dsDNA, one strand shown
# T6 sequence: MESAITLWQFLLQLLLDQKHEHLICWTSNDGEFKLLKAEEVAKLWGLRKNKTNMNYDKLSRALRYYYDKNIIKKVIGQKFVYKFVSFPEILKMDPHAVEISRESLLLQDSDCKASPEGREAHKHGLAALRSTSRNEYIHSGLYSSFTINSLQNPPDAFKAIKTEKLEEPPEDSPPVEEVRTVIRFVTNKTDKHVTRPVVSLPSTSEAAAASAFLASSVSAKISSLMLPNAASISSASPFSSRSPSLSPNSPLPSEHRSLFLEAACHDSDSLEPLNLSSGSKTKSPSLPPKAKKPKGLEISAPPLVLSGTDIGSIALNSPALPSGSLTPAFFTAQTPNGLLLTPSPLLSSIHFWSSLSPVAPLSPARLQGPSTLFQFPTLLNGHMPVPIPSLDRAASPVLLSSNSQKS
# Procedure, shortened: as §1
# FEV = molecular target: T7, FEV (Homo sapiens, UniProt Q99581 1-238); settings: protein: recombinant; tags: N-terminal GST; dsDNA, one strand shown
# T7 sequence: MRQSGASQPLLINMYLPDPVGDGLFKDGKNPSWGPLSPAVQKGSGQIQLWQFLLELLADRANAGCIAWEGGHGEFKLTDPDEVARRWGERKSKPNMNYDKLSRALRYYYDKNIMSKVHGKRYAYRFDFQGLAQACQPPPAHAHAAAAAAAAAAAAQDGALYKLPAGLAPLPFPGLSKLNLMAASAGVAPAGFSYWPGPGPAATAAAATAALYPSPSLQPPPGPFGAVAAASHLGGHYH
# Procedure, shortened: as §1
# ETV5 = ETV5 (Homo sapiens, UniProt P41161 1-510); settings: protein: recombinant; tags: N-terminal GST; dsDNA, one strand shown
# ETV5, sequence (P41161 whole entry): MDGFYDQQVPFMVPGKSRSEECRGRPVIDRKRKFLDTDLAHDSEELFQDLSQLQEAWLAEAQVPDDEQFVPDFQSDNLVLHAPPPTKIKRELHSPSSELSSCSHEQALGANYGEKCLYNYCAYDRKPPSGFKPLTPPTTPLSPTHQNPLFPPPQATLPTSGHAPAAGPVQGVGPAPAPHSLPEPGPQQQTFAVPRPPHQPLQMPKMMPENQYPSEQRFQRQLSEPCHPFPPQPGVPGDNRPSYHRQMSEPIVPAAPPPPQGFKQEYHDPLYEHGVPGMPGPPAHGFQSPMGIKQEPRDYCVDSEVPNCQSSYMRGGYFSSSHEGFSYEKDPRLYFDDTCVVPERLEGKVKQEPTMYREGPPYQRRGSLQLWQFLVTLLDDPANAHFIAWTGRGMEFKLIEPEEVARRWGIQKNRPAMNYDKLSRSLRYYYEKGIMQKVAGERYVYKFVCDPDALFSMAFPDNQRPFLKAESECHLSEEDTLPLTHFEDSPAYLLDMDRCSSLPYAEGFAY
# Procedure, shortened: as §1
# HSF1 = HSF1 (Homo sapiens, UniProt Q00613 1-529); settings: protein: recombinant; tags: N-terminal GST; chain copies: 3; dsDNA, one strand shown
# HSF1, sequence (Q00613 whole entry): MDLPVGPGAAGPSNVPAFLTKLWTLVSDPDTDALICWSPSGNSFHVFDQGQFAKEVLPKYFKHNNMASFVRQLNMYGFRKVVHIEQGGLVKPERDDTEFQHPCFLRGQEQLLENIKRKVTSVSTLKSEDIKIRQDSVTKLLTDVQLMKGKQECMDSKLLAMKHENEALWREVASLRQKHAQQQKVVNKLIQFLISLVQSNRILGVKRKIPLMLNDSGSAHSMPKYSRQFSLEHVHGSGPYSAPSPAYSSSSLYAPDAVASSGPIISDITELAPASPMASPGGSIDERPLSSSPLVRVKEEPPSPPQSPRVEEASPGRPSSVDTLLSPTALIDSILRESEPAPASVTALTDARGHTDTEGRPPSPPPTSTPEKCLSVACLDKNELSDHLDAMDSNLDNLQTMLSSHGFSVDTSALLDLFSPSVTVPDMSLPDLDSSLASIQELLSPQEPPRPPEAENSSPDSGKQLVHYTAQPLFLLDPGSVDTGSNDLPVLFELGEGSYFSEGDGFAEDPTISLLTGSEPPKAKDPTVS
# Procedure, shortened: as §1
# SPIC = molecular target: T8, SPIC (Homo sapiens, UniProt Q8N5J4 1-248); settings: protein: recombinant; tags: N-terminal GST; dsDNA, one strand shown
# T8 sequence: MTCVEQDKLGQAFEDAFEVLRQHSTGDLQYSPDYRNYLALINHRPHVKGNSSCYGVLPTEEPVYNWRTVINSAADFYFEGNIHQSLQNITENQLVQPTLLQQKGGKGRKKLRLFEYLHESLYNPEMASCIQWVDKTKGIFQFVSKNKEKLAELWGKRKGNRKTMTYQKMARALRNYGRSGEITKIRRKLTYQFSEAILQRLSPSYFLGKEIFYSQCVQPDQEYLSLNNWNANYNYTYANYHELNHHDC
# Procedure, shortened: as §1
# ELF4 = ELF4 (Homo sapiens, UniProt Q99607 1-663); settings: protein: recombinant; tags: N-terminal GST; dsDNA, one strand shown
# ELF4, sequence (Q99607 whole entry): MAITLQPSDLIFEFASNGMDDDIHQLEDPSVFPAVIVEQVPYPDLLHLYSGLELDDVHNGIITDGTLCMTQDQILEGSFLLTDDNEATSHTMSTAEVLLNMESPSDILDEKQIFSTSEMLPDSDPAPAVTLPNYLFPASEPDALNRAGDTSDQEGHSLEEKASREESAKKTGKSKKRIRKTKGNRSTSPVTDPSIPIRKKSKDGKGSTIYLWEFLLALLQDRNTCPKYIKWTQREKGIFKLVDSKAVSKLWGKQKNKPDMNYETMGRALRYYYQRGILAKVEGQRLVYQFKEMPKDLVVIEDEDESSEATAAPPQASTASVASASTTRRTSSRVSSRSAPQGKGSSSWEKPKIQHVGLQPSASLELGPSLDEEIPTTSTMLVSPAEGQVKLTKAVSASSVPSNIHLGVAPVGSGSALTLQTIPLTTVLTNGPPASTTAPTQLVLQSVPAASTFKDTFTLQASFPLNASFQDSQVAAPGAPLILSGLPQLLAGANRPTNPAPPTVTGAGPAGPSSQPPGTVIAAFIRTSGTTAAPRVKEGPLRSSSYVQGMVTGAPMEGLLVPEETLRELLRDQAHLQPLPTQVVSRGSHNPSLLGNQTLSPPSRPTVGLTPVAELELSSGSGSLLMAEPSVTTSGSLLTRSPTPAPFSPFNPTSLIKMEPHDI
# Procedure, shortened: as §1
# ELK4 = molecular target: T9, ELK4 (Homo sapiens, UniProt P28324-2 1-405); settings: protein: recombinant; tags: N-terminal GST; dsDNA, one strand shown
# T9 sequence: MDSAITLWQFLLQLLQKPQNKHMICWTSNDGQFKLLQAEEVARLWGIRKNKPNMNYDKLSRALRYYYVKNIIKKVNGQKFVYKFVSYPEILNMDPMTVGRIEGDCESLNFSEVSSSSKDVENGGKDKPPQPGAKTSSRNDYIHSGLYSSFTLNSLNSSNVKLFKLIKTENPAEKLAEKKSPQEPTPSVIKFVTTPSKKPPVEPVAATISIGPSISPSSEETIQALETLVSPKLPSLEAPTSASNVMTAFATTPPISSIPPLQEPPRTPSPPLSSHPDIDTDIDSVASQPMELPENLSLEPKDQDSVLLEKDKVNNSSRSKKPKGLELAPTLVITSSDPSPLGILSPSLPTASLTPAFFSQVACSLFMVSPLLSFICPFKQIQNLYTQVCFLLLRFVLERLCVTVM
# Procedure, shortened: as §1
# ETV2 = molecular target: T10, ETV2 (Homo sapiens, UniProt O00321 1-342); settings: protein: recombinant; tags: N-terminal GST; dsDNA, one strand shown
# T10 sequence: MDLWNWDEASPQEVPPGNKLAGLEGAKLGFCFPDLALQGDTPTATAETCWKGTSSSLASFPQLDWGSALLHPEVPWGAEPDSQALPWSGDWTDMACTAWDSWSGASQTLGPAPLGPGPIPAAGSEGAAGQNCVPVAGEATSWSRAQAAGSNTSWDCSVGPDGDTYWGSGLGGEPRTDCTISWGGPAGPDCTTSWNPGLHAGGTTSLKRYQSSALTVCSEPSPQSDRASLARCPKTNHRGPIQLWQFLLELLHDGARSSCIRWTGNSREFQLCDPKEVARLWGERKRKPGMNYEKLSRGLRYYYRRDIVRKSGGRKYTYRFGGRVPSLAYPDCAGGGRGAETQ
# Procedure, shortened: as §1
# ELF3 = molecular target: T11, ELF3 (Homo sapiens, UniProt P78545 1-371); settings: protein: recombinant; tags: N-terminal GST; dsDNA, one strand shown
# T11 sequence: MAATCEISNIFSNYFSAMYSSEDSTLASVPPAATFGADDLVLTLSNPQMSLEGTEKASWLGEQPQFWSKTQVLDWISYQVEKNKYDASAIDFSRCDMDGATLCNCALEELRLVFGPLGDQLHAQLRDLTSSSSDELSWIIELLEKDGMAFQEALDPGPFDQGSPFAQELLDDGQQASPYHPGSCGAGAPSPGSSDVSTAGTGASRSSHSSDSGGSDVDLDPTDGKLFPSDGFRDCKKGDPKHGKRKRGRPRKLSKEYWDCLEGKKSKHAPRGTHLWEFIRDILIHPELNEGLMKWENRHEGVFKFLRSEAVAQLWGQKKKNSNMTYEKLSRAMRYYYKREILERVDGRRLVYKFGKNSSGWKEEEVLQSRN
# Procedure, shortened: as §1
# CRX = CRX (Homo sapiens, UniProt O43186 1-299); settings: protein: recombinant; tags: N-terminal GST; dsDNA, one strand shown
# CRX, sequence (O43186 whole entry): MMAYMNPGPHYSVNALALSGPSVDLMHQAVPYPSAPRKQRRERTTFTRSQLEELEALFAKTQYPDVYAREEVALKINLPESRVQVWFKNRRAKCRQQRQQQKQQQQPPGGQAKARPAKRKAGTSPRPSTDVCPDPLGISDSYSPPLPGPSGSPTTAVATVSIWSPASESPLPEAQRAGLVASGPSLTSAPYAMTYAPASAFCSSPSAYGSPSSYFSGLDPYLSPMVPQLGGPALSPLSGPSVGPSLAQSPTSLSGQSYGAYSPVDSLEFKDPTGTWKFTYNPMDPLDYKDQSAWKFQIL
# Procedure, shortened: as §1
# ETV1 = ETV1 (Homo sapiens, UniProt P50549 1-477); settings: protein: recombinant; tags: N-terminal GST; dsDNA, one strand shown
# ETV1, sequence (P50549 whole entry): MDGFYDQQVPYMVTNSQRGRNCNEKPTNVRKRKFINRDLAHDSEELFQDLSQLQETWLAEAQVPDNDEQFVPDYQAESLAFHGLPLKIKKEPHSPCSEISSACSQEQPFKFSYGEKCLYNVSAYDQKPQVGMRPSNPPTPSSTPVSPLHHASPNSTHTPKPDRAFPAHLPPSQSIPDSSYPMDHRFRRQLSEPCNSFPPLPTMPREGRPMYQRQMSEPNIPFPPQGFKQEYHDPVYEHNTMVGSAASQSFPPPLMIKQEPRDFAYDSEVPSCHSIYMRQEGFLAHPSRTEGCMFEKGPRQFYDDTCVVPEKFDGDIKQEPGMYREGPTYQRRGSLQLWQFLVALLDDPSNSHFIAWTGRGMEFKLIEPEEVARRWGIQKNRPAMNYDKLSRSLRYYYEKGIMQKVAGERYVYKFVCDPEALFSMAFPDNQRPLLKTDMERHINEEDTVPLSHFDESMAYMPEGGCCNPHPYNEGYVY
# Procedure, shortened: as §1
sequence,measurement,setting,value
ACAACT,binding signal,FLI1,"1.36 fold enrichment (6-mer frequency, TF over GST control)"
same,binding signal,ELK1,"1.4 fold enrichment (6-mer frequency, TF over GST control)"
same,binding signal,GABPA,"1.4 fold enrichment (6-mer frequency, TF over GST control)"
same,binding signal,ERG,"1.41 fold enrichment (6-mer frequency, TF over GST control)"
same,binding signal,ELF1,"1.46 fold enrichment (6-mer frequency, TF over GST control)"
same,binding signal,EHF,"1.2 fold enrichment (6-mer frequency, TF over GST control)"
same,binding signal,SPI1,"1.41 fold enrichment (6-mer frequency, TF over GST control)"
same,binding signal,SPIB,"1.35 fold enrichment (6-mer frequency, TF over GST control)"
same,binding signal,ELK3,"1.5 fold enrichment (6-mer frequency, TF over GST control)"
same,binding signal,FEV,"1.35 fold enrichment (6-mer frequency, TF over GST control)"
same,binding signal,ETV5,"1.32 fold enrichment (6-mer frequency, TF over GST control)"
same,binding signal,HSF1,"1.11 fold enrichment (6-mer frequency, TF over GST control)"
same,binding signal,SPIC,"1.39 fold enrichment (6-mer frequency, TF over GST control)"
same,binding signal,ELF4,"1.36 fold enrichment (6-mer frequency, TF over GST control)"
same,binding signal,ELK4,"1.34 fold enrichment (6-mer frequency, TF over GST control)"
same,binding signal,ETV2,"1.29 fold enrichment (6-mer frequency, TF over GST control)"
same,binding signal,ELF3,"1.42 fold enrichment (6-mer frequency, TF over GST control)"
same,binding signal,CRX,"1.02 fold enrichment (6-mer frequency, TF over GST control)"
same,binding signal,ETV1,"1.27 fold enrichment (6-mer frequency, TF over GST control)"
